Experimental data reported in PubChem BioAssay (EPA / NIEHS).
The source made the active and inactive calls. How the source made its calls: active means hit-call score of the fitted dose curve at least 0.9, where 1 is the maximum; inactive means score below 0.9.

Assay: ATG_AP_2_CIS: Attagene CIS-FACTORIAL HepG2 Assay for human Activator Protein 2 (AP-2) (AID 2282932)
Settings: HepG2 AP-2 cis-reporter, Attagene transcription factor profiling; actives raise or lower the signal
Method: ATG_CIS is a cell-based, multiplexed-readout assay that uses HepG2, a human liver cell line, with measurements taken at 24 hours after chemical dosing in a 24-well plate.ATG_AP_2_CIS is one of 52 assay component(s) measured or calculated from the ATG_CIS assay. It is designed to make measurements of mRNA induction, a form of inducible reporter, as detected with fluorescence intensity signals by Reverse transcription polymerase chain reaction (RT-PCR) and Capillary electrophoresis technology.Data from the assay component ATG_AP_2_CIS was analyzed into 1 assay endpoint. This assay endpoint, ATG_AP_2_CIS, was analyzed with bidirectional fitting relative to DMSO as the negative control and baseline of activity. Using a type of inducible reporter, measures of mRNA for gain or loss-of-signal activity can be used to understand the reporter gene at the transcription factor-level as they relate to the gene TFAP2A and TFAP2B and TFAP2D. Furthermore, this assay endpoint can be referred to as a primary readout, because this assay has produced multiple assay endpoints where this one serves a reporter gene function. To generalize the intended target to other relatable targets, this assay endpoint is annotated to the dna binding intended target family, where the subfamily is basic helix-turn-helix leucine zipper.
Human liver HepG2 cells are transiently transfected with multiple reporter transcription units (MRTUs) in 6-well plates using FuGene 6 reagent (Roche; 3 ml FuGene/1 mg DNA). The MRTU constructs are regulated by a cis-regulating element (promoter). […] A major difference between the CIS and TRANS system is that in CIS activities of endogenous TFs are measured, whereas the TRANS assay evaluates changes in activities of exogenous, chimeric NR-Gal4 proteins. […] At the end of 24 hour incubation, total RNA was isolated using TriZol reagent (Invitrogen). The isolated RNA is then reverse-transcribed using oligo(dT) primer and Mo-MLV reverse transcriptase (Invitrogen) with DNAse I (Ambion) treatment for 30 min. The one-tenth of the produced cDNA was amplified by PCR using Taq DNA polymerase (Invitrogen) and two reporter sequence-specific primers. The PCR products were fluorescently labeled by primer extension with 6-arboxyfluorescein (6-FAM) 5'-labeled reporter sequence-specific primer (2 min at 95 C, 20 s at 68 C and 10 min at 72 C) and these products were digested with 5U of HpaI (New England Biolabs) for 2h at 37 C. The fragments were purified using Qiaquick PCR columns (Qiagen), analyzed on an ABI 3130xL genetic analyzer (Applied Biosystems) with peak positions identified by using a set of X-rhodamine (ROX)-labeled MapMarker1000 molecular weight standards (BioVentures). The raw capillary electrophoresis data was processed using Attagraph software (Attagene).

Compound	outcome	AC50
C=C(C)C(=O)OCC(C)C	inactive	
O=C1CCC(=O)N1Cl	inactive	
CC/C=C\CCOC(=O)CCCCC	inactive	
CC(=O)c1ccc[nH]1	inactive	
COCc1c(C(C)C)nc(C(C)C)c(/C=C/[C@@H](O)C[C@@H](O)CC(=O)O)c1-c1ccc(F)cc1	inactive	
CCC(C)(C)C1CCCCC1OC(C)=O (stereo not given)	inactive	
C=C1C2CCC(C2)C1(C)C (stereo not given)	inactive	
C=C[Si](C)(C)O[Si](C)(C)C=C	inactive	
SCCc1cnccn1	inactive	
c1ccc(CNCc2ccccc2)cc1	inactive	
Cc1cc(C)c(C)c(C)c1	inactive	
O=S(=O)(O)CC(O)CCl (stereo not given)	inactive	
CC(=O)C=CC1C(C)=CCC(C)C1(C)C (stereo not given)	inactive	
O=C(O)CC(C(=O)O)C(CC(=O)O)C(=O)O (stereo not given)	inactive	
CCCCC(CC)COC(=O)c1ccccc1 (stereo not given)	inactive	
C=CC(=O)OCCC(=O)O	inactive	
CCOC(=O)NNc1nncc2ccccc12	inactive	
O=c1n(CCO)c(=O)n(CCO)c(=O)n1CCO	inactive	
O=C(C=Cc1ccccc1)OCc1ccccc1	inactive	
C=CC(C)(C)C	inactive	

Compound	outcome	AC50
O=C(Nc1ccccc1)c1ccccc1O	inactive	
NC(=O)c1ccccc1O	inactive	
C[Si](C)O[Si](C)(C)O[Si](C)(C)O[Si](C)C	inactive	
O=c1cc(-c2ccccc2)oc2ccccc12		26.3 µM (active)
O=C1C=CC(=O)O1	inactive	
CCCCCCCCO[C@@H]1O[C@H](CO)[C@@H](O)[C@H](O)[C@H]1O	inactive	
CCCCCCCCC(=O)OCC	inactive	
Cc1cc(C)c(C)cc1C	inactive	
O=c1c2ccccc2oc2ccccc12	inactive	
CC(C)(C)C(=O)C=Cc1ccc(Cl)cc1		169 µM (active)
C=C(C)CCO	inactive	
C=CC(=O)OCC(Br)CBr (stereo not given)	inactive	
CCCCCC(C)O (stereo not given)	inactive	
CC(=O)NS(=O)(=O)c1ccc(N)cc1	inactive	
OCCc1ccncc1	inactive	
CCCOCCOCCOCCO	inactive	
NC(=O)NNC(N)=O	inactive	
C=CCCCCCCCCC(=O)OCCCC	inactive	
C=CC=CC=CCCCCC	inactive	
Cc1ccc2oc(=O)ccc2c1	inactive	
